High-throughput results as filed in PubChem BioAssay.
SARS PLP yeast – blocks SARS-CoV papain-like protease in a yeast assay. S. cerevisiae expressing SARS-CoV PLpro, growth rescue. Potency, µM (top dose mostly 32.9 µM), hits mostly activators. 330,000 compounds, 0.19% hits. AID 485353; calls by dose curve; also: nearly all actives have a fitted effect of over 55% in size
Pf growth 96h – P. falciparum growth inhibition at 96 hours | P. falciparum luciferase reporter growth, 96 h | Potency, µM (doses to about 28.7 µM), usual class: inhibitors | 320,000 compounds, 6.9% hits
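Two-generation exposure (96 h) targets delayed-death phenotype. Reporter parasites carrying integrated firefly luciferase, in red cells at 2% hematocrit and 0.05% parasitemia final, kept at 37 C, 5% CO2; luminescence loss indicates inhibition.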
Pf growth 48h – inhibits P. falciparum growth in the first generation, 48 h; P. falciparum luciferase growth in erythrocytes, 48 h; Potency, µM (series often up to 28.7 µM), actives largely listed as inhibitors; 310,000 compounds, 5.9% hits; AID 504832
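Growth was read as firefly luciferase luminescence after a 48 h, 37 C, 5% CO2 exposure of compounds to reporter-bearing P. falciparum cultures (0.1% parasitemia, 2% hematocrit final) in Albumax-supplemented RPMI 1640.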
Sm TGR block – inhibitors of Schistosoma mansoni thioredoxin glutathione reductase | Q962Y6 | purified TGR, DTNB reduction, TNB absorbance 405 nm | Potency, µM (titrated, usually from 114 µM), hits mostly inhibitors | 360,000 compounds, 3% hits | AID 485364; also: nearly all actives have a fitted effect of over 60% in size
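TGR 20 nM + NADPH 100 uM (dispensed conc.), cpd preinc 15 min RT; start with NADPH (500 uM addition) then DTNB (15 mM addition). Kinetic TNB absorbance, 405 nm filter. Four-parameter Hill fit across titration.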
Of the large screens only hits and unclear results are named; the others gave an inactive call. An excerpt weighted towards active compounds, which were near 12% of everything screened. Unless noted, calls follow the shape of the dose curve; as a rule, active = well fitted curve in the direction sought with a large enough effect; inconclusive = small, poorly fitted or top-dose-only effect, or another doubt; inactive = no such curve, though single readings can be large; an effect the other way counts as inactive or inconclusive.

CCOc1ccc(CCNc2nc3ccc(C)cc3n3cnnc23)cc1OCC	Pf growth 96h inconclusive, Pf growth 48h inconclusive
CCOC(=O)N1CCN(C(=O)C2CCCN(S(=O)(=O)c3c(C)cc(C)cc3C)C2)CC1 (configuration not stated)	Pf growth 96h 10µM, Pf growth 48h inconclusive
Cc1cccc(OCC(=O)NC(=S)N2CCCc3ccccc32)c1	Pf growth 96h 9.28µM, Pf growth 48h inconclusive
Cc1ccc(/C=C/c2ccc(N(C)C)cc2)[n+](C)c1	Pf growth 48h 1.2µM
COc1ccc(C2NC(c3ccc(OC)cc3)C(c3ccccc3)C(=O)C2c2ccccc2)cc1 (configuration not stated)	Pf growth 96h 10µM, Pf growth 48h 12µM
Cc1cccc(N(CC(=O)NC2CCCCC2)C(=O)CCCC(=O)Nc2ccccn2)c1	Pf growth 48h 11.7µM
COc1cc(C2C(=O)N(C3CCCCC3)CC(=O)N2C2CCCCC2)ccc1OC(C)C (configuration not stated)	none (no result: SARS PLP yeast, Pf growth 96h, Pf growth 48h)
COc1ccc(C2=NS(=O)(=O)N(C)C(C(=O)N3CCCCC3C)=C2)cc1 (configuration not stated)	none
O=[N+]([O-])c1ccc(-c2nc(NCC3CCCO3)c3ccccc3n2)cc1 (configuration not stated)	Pf growth 96h inconclusive, Pf growth 48h inconclusive
CSc1nc(Cc2ccc(Cl)cc2)nc2ccccc12	none
O=C(c1ccc2ccccc2c1)C1CCCN(C(=O)CN2C(=O)CSC2=O)C1 (configuration not stated)	Pf growth 96h 10µM
O=C(CN1CCN(Cc2ccccc2)CC1)Nc1ccc([N+](=O)[O-])cc1C(=O)Nc1ccccc1F	Pf growth 96h inconclusive, Pf growth 48h 10µM
CCOC(=O)COc1ccc(/C=C2\C(=O)NC(=S)N(c3ccc(OC)cc3)C2=O)cc1OC	Pf growth 96h inconclusive, Sm TGR block 14µM
Cc1csc(N/N=C/c2c(F)cccc2Cl)n1	none
Cc1ccccc1C(=O)NC(=S)N(C)C1CCCCC1	Pf growth 96h inconclusive, Pf growth 48h 15µM
CCOC(=O)c1sc(NC(=O)CN2CCCC2)c(C(=O)OCC)c1C	none (no result: SARS PLP yeast)
O=C(/C=C/c1ccccc1)N1CCC[C@H]1CO	none
O=C(CCNc1cccc(Cl)c1)c1ccco1	Sm TGR block 11.2µM (no result: Pf growth 96h)
CCOc1ccccc1N1CSC2=C(C#N)C(c3c(OC)ccc4ccccc34)CC(=O)N2C1 (configuration not stated)	Pf growth 96h inconclusive, Sm TGR block 13µM (no result: Pf growth 48h)
COc1ccc(N2CCN(S(=O)(=O)c3ccc4oc(=O)c5ncn(C)c5c4c3)CC2)cc1	none (no result: SARS PLP yeast, Pf growth 96h, Pf growth 48h)
COc1ccc(C2c3ccc4ccccc4c3Oc3ncn(CCO)c(=N)c32)cc1 (configuration not stated)	Pf growth 48h inconclusive
CCOC(=O)C1=C(C)NC2=C(C(=O)C(C(=O)OCC)C(c3cccc(OC)c3)C2)C1c1ccccn1 (configuration not stated)	Pf growth 96h 5.86µM, Pf growth 48h 8.28µM
C[C@]12C=CC(=O)C=C1CC[C@@H]1[C@@H]2CC[C@@]2(C)[C@H]1CC[C@]2(C)O	Pf growth 96h inconclusive (no result: SARS PLP yeast, Sm TGR block)
CCN(C[C@H]1N[C@@](C)(C(=O)OC)[C@H]2C(=O)N(Cc3ccccc3)C(=O)[C@@H]12)S(=O)(=O)c1ccc(OC)cc1	none (no result: Pf growth 96h, Pf growth 48h, Sm TGR block)
Cc1oc(-c2ccc(C(=O)NCc3cccc(F)c3)cc2)nc1COc1ccccc1	none (no result: SARS PLP yeast, Pf growth 96h, Pf growth 48h)
COCCCn1c(SCC(=O)NC2CCCCC2)nnc1-c1ccncc1	Pf growth 96h 8.3µM
CC(=O)c1ccc(N2CCN(CC(=O)N(C3CC3)C3CCS(=O)(=O)C3)CC2)c(F)c1 (configuration not stated)	none
C/C(=N\NC(=O)C1(C)CC1(Br)Br)c1ccc(NC(=O)c2ccc(C)o2)cc1 (configuration not stated)	Pf growth 96h 9.3µM, Pf growth 48h inconclusive
Clc1cccc(N2CCN(Cc3nc(-c4ccccc4)no3)CC2)c1	Pf growth 96h 5.9µM
CCN(CC)S(=O)(=O)c1cc(NC(=O)C2=COCCO2)ccc1Cl	Pf growth 48h inconclusive
C/C=C\C=C/C(=O)Nc1cccc(C2=NOC3(C2)C[C@@H](C(N)=O)N(C(=O)CCCCC)C3)c1 (some centres not stated)	Pf growth 96h inconclusive, Sm TGR block 2.5µM
COC(=O)c1ccccc1NC(=O)C1=C(C)C(=O)OC12CCC(C)CC2 (configuration not stated)	none (no result: SARS PLP yeast, Pf growth 96h, Pf growth 48h)
COC(=O)c1ccc2c(c1)C(C)(C)C(/C=C/c1ccccc1O)=[N+]2C	Pf growth 96h inconclusive, Pf growth 48h inconclusive, Sm TGR block 50.1µM
